Screening data deposited in PubChem by National Center for Advancing Translational Sciences (NCATS).
AMA1 RON2 block: disrupts binding of P. falciparum AMA1 to RON2. Potency, µM (titrated, usually from 58.2 µM), without a hit: top-dose activity change, negative = inhibition, actives largely listed as inhibitors. hit rate 0.2% among 360,000. AlphaScreen AMA1-biotinylated RON2 peptide binding;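 also: 0% = vehicle wells and -100% = peptide control; nearly all actives have a fitted effect of over 45% in size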
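AMA1 (3D7) with his tag at 25 nM final met compounds first, then biotinylated RON2 peptide at 25 nM; detection used donor plus acceptor beads, 10 µg/mL apiece, read by AlphaScreen after 30 min at room temperature.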
SARS PLP yeast: blocks SARS-CoV papain-like protease in a yeast assay; S. cerevisiae expressing SARS-CoV PLpro, growth rescue; Potency, µM (doses to about 32.9 µM), inactives show top-dose activity, positive = growth rescue, usual class: activators; hit rate 0.19% among 330,000; AID 485353; calls by dose curve; also: 0% is about no effect; nearly all actives have a fitted effect of over 55% in size
Pf growth 48h: P. falciparum growth inhibition at 48 hours (one generation) | P. falciparum luciferase growth in erythrocytes, 48 h | Potency, µM (doses to about 28.7 µM), for the others: at the highest dose activity change, negative = inhibition, usual class: inhibitors | hit rate 5.9% among 310,000 | AID 504832; also: % is scaled to controls: 0 for no effect and ±100 for the full control effect
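Luciferase-expressing P. falciparum in infected erythrocytes (2% hematocrit, 0.1% parasitemia final) in RPMI 1640/0.5% Albumax were exposed to compound for 48 hours at 37 C, 5% CO2; growth read as luminescence.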
Pf growth 96h: P. falciparum growth inhibition at 96 hours; P. falciparum luciferase reporter growth, 96 h; Potency, µM (highest dose often 28.7 µM), for the others: at the top dose activity change, negative = inhibition, hits mostly inhibitors; hit rate 6.9% among 320,000; AID 504834; also: % is scaled to controls: 0 for no effect and ±100 for the full control effect
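Delayed-death screen, second-generation endpoint: infected erythrocytes, 2% hematocrit, 0.05% parasitemia final; 96 hours at 37 C, 5% CO2; luciferase detection reagent; luminescence decrease equals reduced growth.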
Starred values were filed as active, the others as inactive; u = inconclusive; x = no result given; [ ] = remark or other dose. A selection: hits, their analogues and other compounds. The true share with any hit is near 9.4%. Unless noted, calls follow the shape of the dose curve; as a rule, active = well fitted curve in the direction sought with a large enough effect; inconclusive = small, poorly fitted or top-dose-only effect, or another doubt; inactive = no such curve, though single readings can be large; an effect the other way counts as inactive or inconclusive. Potency is read from the fitted curve at half-maximal effect.

SMILES | AMA1 RON2 block | SARS PLP yeast | Pf growth 48h | Pf growth 96h
O=S(=O)(Cc1ccc(Cl)cc1)N1CCN(Cc2ccccc2)CC1 | -3% | 2% | 39% | u
Cn1nc(C(=O)Nc2ccc(S(=O)(=O)N3CCCCC3)cc2)c2ccccc2c1=O | -7% | -8% | u | 8.3µM*
N=c1n(CCCOc2ccc(Br)cc2)c2ccccc2n1CC(N)=O | 14% | 1% | 13µM* | 9.3µM*
COc1ccc(NC(=O)NC2CCCc3ccccc32)cc1OC (configuration not stated) | -10% | -5% | 137% | -23%
COC(=O)C(C(=O)OC)C(C[N+](=O)[O-])c1ccc(OC)c(OC)c1 (configuration not stated) | 8% | 1% | -2% | 12%
Cc1ccc(-c2nnc3ccc(SCC(=O)N4CCCc5ccccc54)nn23)cc1 | 3%[2.32 µM] | -13% | u | 10µM*
CC(C)CC1CCCCC1OC(=O)C[N+]1(C)CCCCC1 (configuration not stated) | -16% | 1% | u | -24%
COc1cc(-c2noc(-c3cccc(Cl)c3)n2)cc(OC)c1OC | 9% | 2% | 27% | 15µM*
COc1ccc(CNCCc2ccc(Cl)cc2)cc1OCc1ccccc1 | u | -3% | 2% | -11%
O=C(Cc1ccccc1)OCC(=O)c1ccccc1 | 8% | -5% | 0% | 12µM*
CN(C)c1ccc(/C=C(\NC(=O)c2ccccc2)C(=O)NCCN2CCOCC2)cc1 | -4% | -4% | 10% | 9.3µM*
COc1ccc(CN2CCN(Cc3c[nH]c4ccccc34)CC2CCO)cc1C (configuration not stated) | 6% | 2% | u | u
O=C(CN1C(=O)COc2ccccc21)c1ccc(Cl)cc1 | -12% | -9% | -3% | 10µM*
CN1CCN(S(=O)(=O)c2cc([N+](=O)[O-])ccc2N2CCCCCC2)CC1 | -2% | 5% | -2% | u
O=C(Nc1ccc2oc(-c3ccncc3)nc2c1)c1ccc([N+](=O)[O-])o1 | -21% | -10% | 6.6µM* | u
Cn1cccc1Cc1nnc(SCC(=O)N2CCCC2)n1CCc1ccccc1 | 1% | 3% | x | u
O=C(CNC(=O)c1ccc(Br)o1)Nc1cccc(S(=O)(=O)N2CCCC2)c1 | -19% | 3% | -21% | u
Cc1ccc2c(c1)c1c3n2CCCN(Cc2ccccc2)C3CCC1 (configuration not stated) | 4% | 0% | 0.93µM* | x
COc1ccc([N+](=O)[O-])cc1-n1cccc1 | u | 29% | 10% | 195%
CCOC(=O)[C@H]1[C@H]2COc3ccccc3[C@@H]2N2C(=O)c3ccc(C)cc3NC(=O)[C@@]12C | -16% | -1% | u | u
COc1ccc(C(CNC(=O)c2ccccc2C)N2CCCC2)cc1 (configuration not stated) | -4% | 3% | x | -18%
COc1cc(S(=O)(=O)NCc2ccccc2Cl)ccc1-n1cnnn1 | -2% | 0% | -12% | 271%
Cc1ccc2oc(=O)c3cc(C(=O)NCCN4CCc5ccccc5C4)sc3c2c1 | -3% | -7% | 4.7µM* | u
O=C(NCCCn1ccnc1)c1cc(-c2cccnc2)nc2ccc(Br)cc12 | -4% | -2% | 12µM* | 1.5µM*
CN(C)CCOC(=O)c1ccc(COc2ccccc2Br)o1 | -10% | 1% | -23%[0.00184 µM] | 29%
SMILES | AMA1 RON2 block | SARS PLP yeast | Pf growth 48h | Pf growth 96h
Cc1sc2ncnc(Sc3ccccc3C(=O)Nc3ccc(C#N)cc3)c2c1C | -12% | -8% | 10µM* | u
CCCCNS(=O)(=O)c1cc(-c2nn(C)c(=O)c3ccccc23)ccc1C | -8% | 0% | 13µM* | 14%
CCOc1ccccc1-n1c(SCC(=O)NC(C)(C)C)nnc1-c1ccoc1C | -13% | -5% | 13µM* | u
Nc1nc2c(nc(SCc3ccccc3Br)n2[C@@H]2O[C@H](CO)[C@@H](O)[C@H]2O)c(=O)[nH]1 | 5% | 2% | -32%[0.00184 µM] | -6%
Cc1ccc(OCCCC(=O)Nc2ccc(S(N)(=O)=O)cc2)cc1 | -14% | 0% | 6% | 15µM*
CCc1ccc(C(CNC(=O)c2ccc3c(=O)n(-c4ccccc4F)c(=S)[nH]c3c2)N(C)C)cc1 (configuration not stated) | 19% | 1% | 13µM* | u
COc1ccccc1CC(NC(C)=O)C(=O)NC1CCN(C(=O)Nc2cccc(F)c2)CC1 (configuration not stated) | 6% | 2% | -21% | 1.3µM*
CC(C)NC(=O)N1CCOCCOCCN(C(=O)NC(C)C)CCOCCOCC1 | 11% | 1% | 12% | 10%[5.75 µM]
O=C(CCCCn1c(=O)c2ccccc2n(CC(=O)NC2CCCC2)c1=O)NC1CCCC1 | -4% | -6% | u | -4%
Cc1c(C(=O)N(Cc2cccc(Br)c2)C2CCS(=O)(=O)C2)oc2ccc(F)cc12 (configuration not stated) | 6% | -3% | u | 13µM*
O=c1cc(CCc2ccccc2)[nH]c(=O)[nH]1 | -1% | x | x | x
C=CCN1C(=O)C(O)(CC(=O)c2ccc(OC)cc2OC)c2cc(Br)ccc21 (configuration not stated) | 1% | 8% | 12µM* | -1%
CNc1ccc(S(=O)(=O)NCC(=O)NCCCc2ccccc2)cc1[N+](=O)[O-] | -16% | -1% | u | u
Cn1c(=O)n(C)c2cc([N+](=O)[O-])c(N3CCN(S(=O)(=O)c4ccc(C(C)(C)C)cc4)CC3)cc21 | -10% | 0% | 9.3µM* | u
CN(C)S(=O)(=O)n1cc(/C=C(\NC(=O)c2ccccc2F)C(=O)NCCCn2ccnc2)c2ccccc21 | 1% | 8% | 10µM* | -7%
CCOC(=O)c1cc(-c2ccccc2)n(CCC(=O)N2CCN(c3ccccc3OC)CC2)c1C | -27% | -30% | 9.3µM* | u
COc1ccc(C(C(=O)NC2CCCCC2)N(C(=O)c2sc(C)nc2C)c2ccc(C(C)=O)cc2)cc1 (configuration not stated) | 21% | 0% | u | 9.3µM*
CCOc1ccccc1NC(=O)c1ccccc1N(C)S(C)(=O)=O | 9% | 1% | 7% | 0%
Cc1cc(NC(=O)c2ccco2)ccc1NC(=O)Cc1cccs1 | 4% | 6% | 61% | 6.6µM*
C/C(=N/NS(=O)(=O)c1ccc(C)cc1)c1ccc2c(c1)OCO2 | 14% | -1% | 14% | -6%
COc1ccc(OC)c(C2c3[nH]c4ccccc4c3C[C@H]3C(=O)N(CCCOC(C)C)CC(=O)N23)c1 (some centres not stated) | -1% | 2% | 7.4µM* | 12µM*
CCc1ccc(C2CC3C(CN2S(=O)(=O)c2ccc(C)cc2)[C@@H](O)C[C@@H](c2ccc(CC)cc2)N3S(=O)(=O)c2ccc(C)cc2)cc1 (some centres not stated) | -9% | x | x | x
C=CCn1c(SCC(=O)N2CC(=O)Nc3ccccc32)nc2scc(-c3ccccc3)c2c1=O | 10% | -6% | 8.3µM* | 4.7µM*
O=C(c1ccc(S(=O)(=O)N2CCCCC2)cc1)N1CCCc2ccccc21 | -11% | 4% | u | 13µM*
CC(C)(Oc1ccc(Cl)cc1)C(=O)NC1CCN(Cc2ccccc2)CC1 | 52% | -3% | -30% | u
CCOc1ccc(-n2c(C)cc(/C=N/Nc3nc(C)cc(=O)[nH]3)c2C)cc1 | 53% | -3% | 1.7µM* | u
COc1cc(C(=O)NCc2nnc(SCC(=O)Nc3cccc(C)c3)o2)cc(OC)c1OC | -27% | 5% | x | 7.4µM*
Cc1ccc(Cl)cc1NC(=O)Nn1cnnc1 | -6% | 2% | 13% | 39%
Cc1ccc(NC(=O)CCn2cnc3ccccc3c2=O)cc1 | -17% | -1% | 3% | u
